Results on six compounds are retold here after PubChem BioAssay (NCI).

A short description of assay [1]: NCI Yeast Anticancer Drug Screen. Data for the rad50 strain (AID 155).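 Note: 0% = growth of vehicle-only cultures of the same strain.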 Particulars: S. cerevisiae rad50 strain growth inhibition, stronger effect = higher value. A digest of the protocol:
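Readout: growth inhibition relative to vehicle-treated cultures. Compound exposure was carried out in a genetically defined yeast strain deficient in DNA damage repair.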

The nature of assay [2]: NCI Yeast Anticancer Drug Screen. Data for the mec2-1 strain (AID 157). The following applies: S. cerevisiae mec2-1 strain, stronger effect = higher value. A digest of the protocol: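 Growth inhibition is read against vehicle-treated controls after compound exposure of the mec2-1 yeast strain, which is defective in DNA damage repair or cell cycle control.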
Assay [3] is described as follows: NCI Yeast Anticancer Drug Screen. Data for the sgs1 mgt1 strain (AID 161).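 Note: 0% = growth of cultures given vehicle only.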 The following applies: S. cerevisiae sgs1 mgt1 strain, stronger effect = higher value. A digest of the protocol: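 Yeast cells carrying a defined DNA-repair defect were exposed to test compounds. Growth inhibition was measured relative to vehicle-treated controls.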
Assay [4] is described as follows: NCI Yeast Anticancer Drug Screen. Data for the cln2 rad14 strain (AID 165).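 Note: 0% = growth equal to vehicle treated cultures.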 Particulars: S. cerevisiae cln2 rad14 strain, stronger effect = higher value. The method, boiled down:
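Growth inhibition, relative to vehicle-treated controls, is the read-out. The test organism is a yeast strain with defined genetic alterations, cln2 rad14.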

Assay [5] is described as follows: NCI Yeast Anticancer Drug Screen. Data for the bub3 strain (AID 167). Particulars: S. cerevisiae bub3 mutant strain, stronger effect = higher value. The method, boiled down:
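Readout: yeast growth inhibition, expressed relative to vehicle-only wells. The test organism is a mutant strain from a panel with lesions in DNA repair or checkpoint genes.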

Assay [6] can be described thus: NCI Yeast Anticancer Drug Screen. Data for the mlh1 rad18 strain (AID 175). Particulars: S. cerevisiae mlh1 rad18 strain growth inhibition, stronger effect = higher value. The method, boiled down: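 Cells of a genetically altered yeast strain, deficient in DNA damage repair, were treated with compound. Their growth was then compared with that of vehicle-treated cultures to give inhibition.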

Where [7] appears, read: at 5.0 µM (retest, dose inferred, filed as 0.5).
[8] abbreviates: at 50.0 µM (retest, dose inferred, filed as 5.0).

Compounds without any hit were thinned out: in the full panel of roughly 79,000, 15% have a hit. Values without a mark were called inactive. Activity calls are given as the source filed them. Cut-off read from the data, not from the text of the source: active = growth inhibition above about 70%; inactive = the rest.

As for `Nc1nnc(CCC(=O)Nc2ccccc2Cl)o1`, the growth inhibition in assay [1] (setting [7]) was -2%; in assay [1] (setting [8]), -5%; in assay [1] (at 50.0 µM) it was -1.3%; in assay [2] (setting [7]), 0%; in assay [2] (setting [8]) it was 4%; in assay [2] (at 50.0 µM), 79.5% (active). In addition, the growth inhibition in assay [3] (setting [7]) was -6%; in assay [3] (setting [8]), -2%; in assay [3] (at 50.0 µM), 98.5% (active); in assay [4] (setting [7]) it was 7%; in assay [4] (setting [8]), 9%; in assay [4] (at 50.0 µM), 98.2% (active). Further, the growth inhibition in assay [5] (setting [7]) is 1%; in assay [5] (setting [8]), 2%; in assay [5] (at 50.0 µM), 98.8% (active); in assay [6] (setting [7]), -5%; in assay [6] (setting [8]), 2%; in assay [6] (at 50.0 µM), 98.5% (active).

For the compound `Nc1nc(N)c2nc(CNc3ccc(C(=O)NC(CCC(=O)O)C(=O)O)cc3)ccc2n1` (stereo not drawn), the growth inhibition in assay [1] (setting [7]) is -2%; in assay [1] (setting [8]) it was -5%; in assay [1] (at 50.0 µM), 16.3%; in assay [2] (setting [7]), -25%; in assay [2] (setting [8]), 11%; in assay [2] (at 50.0 µM) it was 64.2%. Besides, the growth inhibition in assay [3] (setting [7]) was 18%; in assay [3] (setting [8]), 16%; in assay [3] (at 50.0 µM) it was 0.1%; in assay [4] (setting [7]), 9%; in assay [4] (setting [8]), 21%; in assay [4] (at 50.0 µM), -5.8%. The growth inhibition is 7% in assay [5] (setting [7]); 3% in assay [5] (setting [8]); -38.9% in assay [5] (at 50.0 µM); -8% in assay [6] (setting [7]); 8% in assay [6] (setting [8]); -20.7% in assay [6] (at 50.0 µM).

As to `COc1cc(/C=C2\CCc3ccccc3C2=O)ccc1O`, the growth inhibition in assay [1] (setting [7]) is -18%; in assay [1] (setting [8]), 99% (active); in assay [1] (at 50.0 µM) it was 89.2% (active); in assay [2] (setting [7]) it was -14%; in assay [2] (setting [8]), 100% (active); in assay [2] (at 50.0 µM) it was 92.2% (active). The growth inhibition in assay [3] (setting [7]) is -28%; in assay [3] (setting [8]) it was 99% (active); in assay [3] (at 50.0 µM), 88% (active); in assay [4] (setting [7]), 5%; in assay [4] (setting [8]) it was 99% (active); in assay [4] (at 50.0 µM), 90.8% (active). Further, the growth inhibition was 24% in assay [5] (setting [7]); 99% (active) in assay [5] (setting [8]); 91.5% (active) in assay [5] (at 50.0 µM); -20% in assay [6] (setting [7]); 99% (active) in assay [6] (setting [8]); 84.3% (active) in assay [6] (at 50.0 µM).

For `O=C1C=C/C(=C(/c2ccc(O)c(O)c2)c2ccccc2S(=O)(=O)O)C=C1O`, the growth inhibition in assay [1] (setting [7]) was 1%; in assay [1] (setting [8]) it was 0%; in assay [1] (at 50.0 µM) it was 11.8%; in assay [2] (setting [7]) it was 2%; in assay [2] (setting [8]) it was -25%; in assay [2] (at 50.0 µM), -0.5%. Besides, the growth inhibition in assay [3] (setting [7]) is -2%; in assay [3] (setting [8]) it was 2%; in assay [3] (at 50.0 µM), 5.3%; in assay [4] (setting [7]), 5%; in assay [4] (setting [8]) it was -2%; in assay [4] (at 50.0 µM), 15.9%. Moreover, the growth inhibition in assay [5] (setting [7]) is -40%; in assay [5] (setting [8]), -3%; in assay [5] (at 50.0 µM), -1.5%; in assay [6] (setting [7]), 2%; in assay [6] (setting [8]), 4%; in assay [6] (at 50.0 µM) it was 1.75%.

Consider `COc1ccc(C(CC(=O)c2ccccc2)Sc2ccccc2N)cc1` (stereo not drawn), for which the growth inhibition in assay [1] (setting [7]) was 46%; in assay [1] (setting [8]), 52%; in assay [1] (at 50.0 µM), -4.15%; in assay [2] (setting [7]) it was 54%; in assay [2] (setting [8]), 51%; in assay [2] (at 50.0 µM), 26.9%. Besides, the growth inhibition in assay [3] (setting [7]) is -13%; in assay [3] (setting [8]), 32%; in assay [3] (at 50.0 µM), 32.4%; in assay [4] (setting [7]), 44%; in assay [4] (setting [8]), 20%; in assay [4] (at 50.0 µM), -13.3%. For the same compound, the growth inhibition in assay [5] (setting [7]) is 35%; in assay [5] (setting [8]) it was 57%; in assay [5] (at 50.0 µM) it was 49.8%; in assay [6] (setting [7]), 36%; in assay [6] (setting [8]), 46%; in assay [6] (at 50.0 µM), 7.35%.

For `O=C1C=C(Cl)C(=O)C(Cl)=C1Cl`, the growth inhibition in assay [1] (setting [7]) is -14%; in assay [1] (setting [8]), 99% (active); in assay [1] (at 50.0 µM), 99.2% (active); in assay [2] (setting [7]), 11%; in assay [2] (setting [8]), 99% (active); in assay [2] (at 50.0 µM), 99.3% (active). In addition, the growth inhibition was 12% in assay [3] (setting [7]); 99% (active) in assay [3] (setting [8]); 99.2% (active) in assay [3] (at 50.0 µM); -25% in assay [4] (setting [7]); 91% (active) in assay [4] (setting [8]); 98.7% (active) in assay [4] (at 50.0 µM). Further, the growth inhibition in assay [5] (setting [7]) was 8%; in assay [5] (setting [8]), 99% (active); in assay [5] (at 50.0 µM), 99% (active); in assay [6] (setting [7]), 3%; in assay [6] (setting [8]), 99% (active); in assay [6] (at 50.0 µM), 98.8% (active).
